The list is not random: actives were taken first. Their share in the collection is about 2.9%.
D3 ag: activates the human D3 dopamine receptor | P35462 | D3R DiscoveRx beta-arrestin cells, luminescence, 90 min | max activation, % | hit rate 0.58% among 410,000 | AID 652048; in the data active means max activation above about 30%; further: 0% is about no effect
Target sequence (P35462 whole entry, looked up): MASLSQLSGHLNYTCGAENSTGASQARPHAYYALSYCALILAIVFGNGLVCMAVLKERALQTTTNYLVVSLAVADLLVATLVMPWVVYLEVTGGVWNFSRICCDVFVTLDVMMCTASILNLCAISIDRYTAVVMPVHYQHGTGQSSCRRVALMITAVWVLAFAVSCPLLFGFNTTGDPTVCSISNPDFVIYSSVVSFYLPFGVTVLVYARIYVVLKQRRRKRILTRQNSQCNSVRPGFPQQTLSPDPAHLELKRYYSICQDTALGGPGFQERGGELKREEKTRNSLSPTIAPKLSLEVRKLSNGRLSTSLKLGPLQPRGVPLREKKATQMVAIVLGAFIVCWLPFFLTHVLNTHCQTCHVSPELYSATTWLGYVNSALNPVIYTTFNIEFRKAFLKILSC
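Cells at 1500/well, incubated overnight, then treated with pinned compounds (dopamine as control) for 90 min at 37 degrees C. DiscoveRx reagent added for 30 - 60 minutes at room temperature; luminescence read.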
a7 integrin act: activators of alpha7 integrin expression for muscular dystrophy. alpha7betagal myoblasts, beta-gal FDG fluorescence, 48 h. hit rate 0.064% among 350,000. AID 624291. Potency, µM (highest dose often 38.3 µM), inactives show at the highest dose activation, hits mostly activators; active means well fitted activation curve with a large enough effect; inconclusive means small, poorly fitted or top-dose-only effect; inactive means no such curve, though single readings can be large or run the other way;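 further: potency means the concentration at half of the fitted maximal effect; 100% = response of the positive control SU9516; nearly all actives have a fitted effect of over 60% in size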
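alpha7betagal+/- myoblasts (passage 13, 250/well) treated 48 h at 37C with compounds at 1:260 dilution of DMSO stock. Lysed, then beta-galactosidase activity read as FDG fluorescence (ex 480/em 540) after 30 min, with pre-read for autofluorescence.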
D3 antag: antagonists of human D3 dopamine receptor | P35462 | D3R cells, DiscoveRx beta-arrestin luminescence, antagonist mode; hits give low values | max response, negative = inhibition, % | hit rate 2.5% among 360,000 | AID 652054; in the data active means max response below about -50%; inconclusive means no clear call, values can overlap the other calls; further: on the % scale 0 is the no-effect control and ±100 the full control effect
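Cells plated overnight at 1500 cells/well, then exposed to library compounds with dopamine controls for 90 minutes at 37 degrees C. DiscoveRx reagent added for 30–60 minutes at room temperature; luminescence read, quantitative HTS format.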
* hit, by the source's call.

`CN1CCN(S(=O)C23CC4CC(CC(C4)C2)C3)CC1` (centres undefined) gave D3 ag -16, a7 integrin act 14% and D3 antag -89*.
COc1ccc(C(=O)N/N=C/c2sc3ccccc3c2O)cc1 was read as D3 ag -17, a7 integrin act -58% and D3 antag -51*.
O=C(CCN1C(=O)/C(=C/c2ccccc2Cl)SC1=S)NN1CCOCC1 was read as D3 ag 4, a7 integrin act 14% and D3 antag 4.
`CCCCNC(=O)CCn1c(=O)c2cccn2c2cccnc21` gave D3 ag -3.
CCOc1ccc(N/C(C)=C/C(=O)c2ccc3c(c2)OCCO3)cc1 was read as D3 ag 33*, a7 integrin act -24% and D3 antag 12.
For Cc1cc(C)c2c(CC(=O)O)coc2c1 the results were D3 ag -7, a7 integrin act -20% and D3 antag -4.
CC1CC(C)CN(CCOCCSc2ccccc2)C1 (centres undefined) was read as D3 ag -11, a7 integrin act -45% and D3 antag -73*.
Screening CCC(C)C(NC(=O)OCc1ccccc1)C(=O)NC(Cc1ccc(O)cc1)C(=O)OC (centres undefined) returned D3 ag -11, a7 integrin act 21% and D3 antag 0.
For COC(=O)C1=C(C(=O)OC)[C@]2([C@@H]3CC=CCN[C@@H](Cc4ccccc4)C(=O)N3Cc3ccccc3)C=C[C@H]1O2 the results were D3 ag 7, a7 integrin act 1% and D3 antag -5.
`Cc1cccc(NC(=O)CCN2CCN(c3ccccc3F)CC2)c1` gave D3 ag 39*.
`COc1ccc(Nc2c3c(nc4ccc(NC(=O)/C=C/c5cccc(OC)c5OC)cc24)CCCC3)cc1OC` gave D3 ag -21.
Screening O=C(c1cc(-c2ccccc2)nc2ccccc12)N1CCN(c2ccccc2O)CC1 returned D3 ag 6, a7 integrin act 7% and D3 antag 6.
`COc1ccccc1N1CCN(CC(=O)NC(=O)NCc2ccccc2)CC1` gave D3 ag -6, a7 integrin act -4% and D3 antag -5.
CC(=O)Nc1cc[n+](C(C)C(=O)c2ccc(Cl)cc2)cc1 (centres undefined) was read as D3 ag -19, a7 integrin act -45% and D3 antag -87*.
Screening O=[N+]([O-])c1cccc(CN2CCN(c3ncccn3)CC2)c1 returned D3 ag 1, a7 integrin act -7% and D3 antag -14.
CCOCc1c(C(=O)N2CCN(CC(=O)Nc3ccc(F)cc3)CC2)oc2ccccc12 was read as D3 ag -1, a7 integrin act 0% and D3 antag 9.
`CN(CCOCCOc1ccc(F)cc1)Cc1ccccc1` gave D3 ag -20, a7 integrin act -10% and D3 antag -89*.
`CCOc1ccccc1OCCOc1ccccc1CC` gave D3 ag 4, a7 integrin act 24% and D3 antag -3.
O=C(CCN1C(=O)S/C(=C\c2cccs2)C1=O)Nc1nccs1 was read as D3 ag 4, a7 integrin act 28% and D3 antag -11.
`O=C(CCNC(=O)C1CCN(S(=O)(=O)c2ccc(F)cc2)CC1)NC1CC1` gave D3 ag -7, a7 integrin act inconclusive and D3 antag -27.
Cc1cc(C(=O)Nc2c(C)n(C)n(-c3ccccc3)c2=O)on1 was read as D3 ag -5, a7 integrin act 27% and D3 antag 6.
COCCCn1c(=O)c2sccc2n2c(CCCC(=O)NCC3CCCO3)nnc12 (centres undefined) was read as D3 ag 6, a7 integrin act 7% and D3 antag 17.
Screening CCOc1ccc(C(=O)NCCN2CCCC2)cc1 returned D3 ag -10, a7 integrin act 7% and D3 antag -58*.
`CC1(c2nnc(Cc3ccccc3)o2)CC(c2c(Cl)cccc2Cl)=NO1` (centres undefined) gave D3 ag -4, a7 integrin act 35% and D3 antag 8.
Cc1cccc(C)c1NC(=O)CSc1nnnn1-c1ccc(C(=O)O)cc1 was read as D3 ag 2, a7 integrin act 15% and D3 antag -79*.
For CN(CC(=O)Nc1ccc(Cl)cc1)C(=O)C1=COCCO1 the results were D3 ag -7, a7 integrin act 27% and D3 antag 6.
For O=C(Nc1cnc2ccccc2c1)N1CCCCC1 the results were D3 ag -7, a7 integrin act 5% and D3 antag 0.
Screening Cc1cccc[n+]1CC(=O)Nc1ccccc1 returned D3 ag 0, a7 integrin act 1% and D3 antag 22.
`CCN(CC)S(=O)(=O)c1ccc(O)c(NC(=O)c2cc(-c3cc(OC)c(OC)c(OC)c3)nc3ccccc23)c1` gave D3 ag 7, a7 integrin act -54% and D3 antag 66.
`C=C(C)COc1ccc(-c2[nH]ncc2Oc2cccc(OC)c2)c(O)c1` gave D3 ag 1, a7 integrin act -44% and D3 antag -56*.
For CN(C)CCNc1oc(COc2cccc(Cl)c2)nc1C#N the results were D3 ag 0, a7 integrin act 7% and D3 antag inconclusive.
Screening Cc1ccc(NC(=O)C2=NNC(=O)CC2)cc1S(=O)(=O)Nc1ccc(SC(F)F)cc1 returned D3 ag 4, a7 integrin act 25% and D3 antag -3.
Screening CCOc1cc(C(=O)OCC(=O)c2c(N)n(C)c(=O)n(C)c2=O)cc(OCC)c1OCC returned D3 ag 33*, a7 integrin act 12% and D3 antag 10.
`O=C(NC(NC(=O)c1ccccc1)C(=O)c1ccccc1)c1ccccc1` gave D3 ag 4, a7 integrin act -6% and D3 antag 0.
For Cc1ccccc1NC(=O)c1nc(S(C)(=O)=O)ncc1Cl the results were D3 ag -13, a7 integrin act -80% and D3 antag -81*.
For Cc1[nH]c(C)c(S(=O)(=O)Nc2ccccc2Cl)c1C(=O)N1CCCC1 the results were D3 ag 2, a7 integrin act 12% and D3 antag -6.
CCNC(=S)NS(=O)(=O)c1ccccc1 was read as D3 ag 1, a7 integrin act -5% and D3 antag -58*.
For CC1=NN(c2ccccc2)C(=O)C1N=Nc1ccccc1 (centres undefined) the results were D3 ag 1, a7 integrin act -1% and D3 antag 5.
`CCOC(=O)c1sc(C)c2c1NC(c1ccc(N(C)C)cc1)NC2=O` (centres undefined) gave D3 ag 5, a7 integrin act -20% and D3 antag 6.
CCCCCCc1cc2cc(C(=O)NCc3ccccc3)c(=N)oc2cc1O was read as D3 ag 14, a7 integrin act -5% and D3 antag 3.
`COc1ccc(N/C=C\C(=O)c2ccc3c(c2)OCO3)cc1OC` gave D3 ag 6, a7 integrin act 3% and D3 antag 14.
For O=C(C1CCCN(Cc2ccccc2F)C1)N1CCCCC1 (centres undefined) the results were D3 ag -29, a7 integrin act 0% and D3 antag -22.

Screening results: PubChem, National Center for Advancing Translational Sciences (NCATS)
